Bioassay records as filed in PubChem BioAssay.
Hits are enriched below; roughly 1.6% of the tested compounds scored in any of these assays.
OPRM1-OPRD1 inv: mu-delta opioid heterodimer inverse agonism; P35372+P41143; cell-based MOR-DOR heterodimer luminescence; inhibition, % at 9.3 µM; 0.21% of 340,000 active; in the data active means inhibition above about 22%, passing the limit was not always enough;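 further: 0% = cells with DMSO and 100% = wells without cells with DMSO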
OPRM1-OPRD1 ag: agonists of human mu-delta opioid receptor heterodimerization. cells, OPRM1-OPRD1 heterodimerization, luminescence. activation, % at 9.3 µM. 0.3% of 340,000 active. AID 504326;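 further: 0% = vehicle-treated cells and 100% = reference agonist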
HTR5A inv ag: counter-screen for OPRM1-OPRD1 inverse agonists: human HTR5A inverse agonism | P47898 | HTR5A cell line, luminescence | inhibition, % at 9.3 µM | 0.083% of 340,000 active | AID 504634; in the data active means inhibition mostly above about 23%, no sharp cut-off; inactive means mostly below about 18%;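 further: 0% = cells with DMSO and 100% = no-cell wells with DMSO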
Target sequence (P47898 whole entry, looked up): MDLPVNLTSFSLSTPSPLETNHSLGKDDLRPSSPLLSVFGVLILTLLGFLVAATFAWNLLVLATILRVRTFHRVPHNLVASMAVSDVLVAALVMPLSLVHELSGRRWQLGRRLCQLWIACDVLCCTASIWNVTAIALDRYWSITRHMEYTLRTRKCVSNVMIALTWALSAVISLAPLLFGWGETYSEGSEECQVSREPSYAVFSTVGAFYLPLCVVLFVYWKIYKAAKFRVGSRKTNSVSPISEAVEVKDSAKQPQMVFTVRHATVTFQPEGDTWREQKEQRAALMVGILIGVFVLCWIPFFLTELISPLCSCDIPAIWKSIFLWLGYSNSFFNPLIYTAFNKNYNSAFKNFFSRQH
HTR5A ag ctr: activates human HTR5A in OPRM1-OPRD1 agonist counter-screen. P47898. HTR5A agonist assay, luminescence, cell-based. activation, % at 9.3 µM. 0.61% of 340,000 active. AID 504692; in the data active means activation mostly above about 9.5%, no sharp cut-off; inactive means mostly below about 7.6%;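 further: 0% = cells with vehicle only and 100% = reference agonist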
PolyA inh: inhibitors of polyadenylation in S. cerevisiae; S. cerevisiae SKY197-pL101 polyadenylation reporter, beta-gal luminescence; efflux-impaired pdr1/pdr3 knockout yeast; score 100 = 6 SD above DMSO; AID 1875; 0.02% of 300,000 active; activity score, % at 12 µM;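 active means lowest replicate activity score at least 50, where 100 means six control SD above control mean; inconclusive means lowest score under 50 but half or more replicates reach 50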;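 further: yeast exposed to compound for 9 h at 30 °C; higher score means more reporter readthrough which indicates perturbed polyadenylation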
NALP1 yeast inh: inhibitors of NALP1 inflammasome in yeast | S. cerevisiae NALP1/ASC/caspase-1 growth, X-gal OD620, 72 h | inhibition, % at 10 µM | 0.61% of 280,000 active | AID 2071; in the data active means inhibition mostly above about 24%, no sharp cut-off; inactive means mostly below about 32%
OPRM1-D1 ag cf: confirmation of human OPRM1-OPRD1 heterodimerization agonists; shares compounds with OPRM1-OPRD1 ag; cells, MOR-DOR heterodimerization, luminescence complementation; activation, % at 9.3 µM; 45% of 830 active;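 further: 0% = vehicle-treated cells and 100% = reference agonist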
HTR5A ag counter: HTR5A agonism, opioid heterodimer counter-screen; shares compounds with OPRM1-OPRD1 ag; HTR5A agonist counterscreen, cell luminescence; activation, % at 9.3 µM; 8% of 830 active; AID 504905; in the data active means activation above about 17%;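 further: 0% = vehicle-treated cells and 100% = reference agonist response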
* marks the source's active call; other numbers are inactive results; i = inactive; u = inconclusive; x = not tested or not shown. Unless noted, no stated cut-off is given here; in the data, active means activation above about 18%; inactive means the rest.

SMILES	OPRM1-OPRD1 inv	OPRM1-OPRD1 ag	HTR5A inv ag	HTR5A ag ctr	PolyA inh	NALP1 yeast inh	OPRM1-D1 ag cf	HTR5A ag counter
Cc1c(OCC(=O)NCc2cccnc2)ccc2c3c(c(=O)oc12)CCC3	22	-4	13	2	7	26	x	x
CCc1ccc2c(c1)C(=O)c1ccccc1C2=O	-39	5	-12	4	-38	12	x	x
Cc1ccc(NC(=O)CCCSc2nc3ccccc3[nH]2)cc1	11	-2	1	0	-2	15	x	x
CCOC(=O)Nc1ccc2c(c1)nc(CN1CCCCC1)n2C	2	0	2	-1	7	0	x	x
Cc1ccc2c(C)c(C(=O)N(Cc3ccccc3)C3CCS(=O)(=O)C3)oc2c1 (stereo unspecified)	-195	35*	-7	3	-4	0	-4	-2
COc1ccc(-c2nc(CN3CCC(C(=O)NCC4CCCO4)CC3)c(C)o2)cc1OC (stereo unspecified)	-149	30*	-9	2	-5	12	23*	3
COc1ccc(NS(=O)(=O)c2cccc3cccnc23)cc1	11	-2	-23	3	7	16	x	x
COc1cccc(N=c2oc3ccc(OC)cc3cc2-c2nc3ccccc3[nH]2)c1	-102	19*	-30	4	-20	22	26*	8
CNC(=O)c1sc(-c2ccccc2)nc1C	3	-1	24	1	-8	-16	x	x
COC(=O)CSc1nc2ccc(NC(=O)CSc3nnnn3Cc3ccccc3)cc2s1	9	-1	-10	4	-9	-9	x	x
Cc1cc(N2CCN(c3ccc([N+](=O)[O-])c4cccnc34)CC2)c2ccccc2n1	-216	36*	-5	2	-18	16	52*	10
c1ccc(-c2nc(SCc3nc4ccccc4[nH]3)c3oc4ccccc4c3n2)cc1	2	0	-48	-2	x	x	x	x
CCCC(C)C(=O)Nc1ncc(S(=O)(=O)c2ccc([N+](=O)[O-])cc2)s1 (stereo unspecified)	-112	21*	-12	7	8	0	-2	2
COc1ccc2c(c1)O/C(=C\c1sccc1C)C2=O	-4	1	22	2	-3	46	x	x
Cc1cccc(CCN2C(Nc3ccccc3)=NC[C@@H]2CC(C)C)c1	-173	38*	9	9	x	x	0	-2
CCCCCCn1c(SCC(=O)Nc2cc(C)on2)nc2ccccc2c1=O	-121	21*	-19	3	11	36	26*	17*
CCOC(=O)c1c(C)[nH]c(O)c1C=Nc1ccc(Cl)cc1	-236	39*	8	-3	-18	4	13	2
O=C(COC(=O)c1ccc(CO)cc1)NCc1cccs1	7	-1	1	0	5	25	x	x
O=S(=O)(Nc1cc(Cl)ccc1-n1cncn1)c1ccccc1Cl	-313	73*	-9	3	x	x	-1	-2
Cc1cc(C)cc(NS(=O)(=O)CCCS(=O)(=O)Nc2cc(C)cc(C)c2)c1	-145	30*	-22	6	x	x	1	-4
Cc1cc(=O)oc2cc(NC(=O)C3COc4ccccc4O3)ccc12 (stereo unspecified)	-122	20*	-1	1	-7	18	39*	14
CC(C)c1ccc(O)c(C(=O)c2cnn(-c3ccccc3)c2)c1	-4	1	13	-5	3	x	x	x
Cc1cc(=O)[nH]c(SCC(=O)Nc2nnc(CC(C)C)s2)n1	15	-3	6	2	2	28	x	x
CCOc1ccc2nc(NC3=NC(C)(C)C=C(C)N3)nc(C)c2c1	i	158*	0	0	10	28	1	-1
CC1=C(C(=O)Nc2ccccc2)C(c2ccc(C)cc2)N=C(Nc2nc3ccccc3o2)N1 (stereo unspecified)	-219	40*	-41	3	21	6	34*	16
SMILES	OPRM1-OPRD1 inv	OPRM1-OPRD1 ag	HTR5A inv ag	HTR5A ag ctr	PolyA inh	NALP1 yeast inh	OPRM1-D1 ag cf	HTR5A ag counter
Cc1ccc(C(=O)N/C(=C\c2ccco2)C(=O)NCCc2c[nH]c3ccccc23)cc1	20	-3	-38	14	3	19	x	x
CCN1CCN(S(=O)(=O)c2ccc(Cl)c(C(=O)N(CCc3ccccc3)Cc3ccccc3)c2)CC1	-103	20*	13	-4	x	x	360*	9
COc1ccc(-c2csc(NCCc3nc4cc(C(=O)NCCCO)ccc4n3Cc3ccc(C)cc3)n2)cc1	9	-2	0	2	-6	x	x	x
COc1ccc(C(=O)CSc2nnc(CN3CCCC3)n2-c2ccc(F)cc2)c(OC)c1	13	-3	7	-3	-15	x	x	x
COc1ccc(-c2nc(CSCC(=O)NCCCN3CCCC3=O)c(C)o2)cc1OC	24	-5	20	1	10	0	x	x
CC(C)c1ccc(NC(=O)C2C3C=CC4(O3)C2C(=O)N(CCCN2CCCCC2)C4C(=O)NC2CCCCC2)cc1 (stereo unspecified)	-212	26*	-8	3	u	22	-1	-8
COc1ccccc1NS(=O)(=O)c1cccc(C(=O)NC2CCN(Cc3ccccc3)CC2)c1	-107	20*	-1	0	13	x	-4	-3
CC(=O)C[C@H](O)CC(=O)[C@H]1OC(=O)CCCCCCCCc2ccccc21	-8	2	2	6	x	x	x	x
COC(=O)c1cccc2c1NC(=O)C2=O	26	-5	21	-4	10	-6	x	x
CC(=O)Nc1ccc(CN2CCCC(C(=O)c3cccc(C(F)(F)F)c3)C2)cc1 (stereo unspecified)	-366	58*	14	1	-20	24	56*	-2
O=C(Nc1ccc(C(F)(F)F)cc1[N+](=O)[O-])O[C@H]1[C@H](Cc2ccccc2)NS(=O)(=O)[C@H]2C[C@@H]3C=C[C@]12O3	-107	18*	-7	-1	x	x	12	2
COc1ccc(-c2nnc(SCC(=O)Nc3c(Cl)cc(Cl)cc3C(=O)O)o2)cc1	22	-4	7	-2	x	x	x	x
CC(C)(C)c1ccc(C(=O)NCCCNC(=O)c2ccccn2)cc1	-1	0	11	1	-23	-7	x	x
Cc1ccnc(SCc2cc(=O)c(OC(=O)c3ccc(S(=O)(=O)N(C)C)cc3)co2)n1	5	-1	-13	2	-15	29	x	x
